Compound activity (PubChem)
HT1080-NT tox: qHTS for induction of synthetic lethality in tumor cells producing 2HG: qHTS for the HT-1080-NT fibrosarcoma cell line; Potency, µM (doses to about 46.1 µM), for the others: at the top dose activity, negative = less viability, hits mostly cytotoxic; 360,000 tested, 1.6% active; HT-1080-NT fibrosarcoma viability, CellTiter-Glo ATP luminescence, 48 h;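 note: NT is the 2HG producing partner of a matched IDH1 knockdown line; 0% = DMSO-treated cells and -100% = media-only wells without cells; nearly all actives have a fitted effect of over 55% in size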
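Viability by CellTiter-Glo luminescence after 48 h compound exposure at 37C of HT-1080-NT cells (750/well, RPMI, 5% FBS). % activity scaled between DMSO wells and medium-only wells, then curve-fitted and categorized by curve class.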
KB-3-1 cytotox: qHTS assay for MDR1-selective chemotherapeutics: Primary screen using the parental adenocarcinoma cell KB-3-1 | KB-3-1 viability, CellTiter-Glo ATP luminescence, 72 h | Potency, µM (titrated, usually from 46.1 µM), most hits filed as cytotoxic | 400,000 tested, 1.4% active | AID 1347075, 2019; note: nearly all actives have a fitted effect of over 60% in size
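72 h, 37 °C compound treatment of KB-3-1 parental cells; CellTiter-Glo added, 10 min, luminescence read. Data corrected against DMSO-only plates and normalized before curve fitting.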
DT40 TDP1 CPT: qHTS for Inhibitors of human tyrosyl-DNA phosphodiesterase 1 (TDP1): qHTS in cells in presence of CPT. chicken DT40 Tdp1-/-;hTDP1 cells + 20 nM CPT, ATP luminescence, 48 h. Potency, µM (highest dose often 46.2 µM), inactives show at the top dose activity change, negative = growth inhibition, usual class: inhibitors. 420,000 tested, 12% active. AID 686979, 2013; note: nearly all actives have a fitted effect of over 55% in size
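Cell growth measured by CellTiter-Glo luminescence after a minimum 48 h, 37 C compound exposure with 20 nM CPT in Tdp1-knockout DT40 cells stably expressing hTDP1, seeded 400/well; qHTS titration format.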
KB-V1 MDR tox: qHTS assay for MDR1-selective chemotherapeutics: Primary screen using the drug-selected MDR subline cells KB-V1. AID 1347076, 2019. KB-V1 MDR cells viability, CellTiter-Glo, 72 h. 400,000 tested, 3.4% active. Potency, µM (top dose mostly 46.1 µM), most hits filed as cytotoxic; note: nearly all actives have a fitted effect of over 60% in size
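Compound-treated KB-V1 multidrug-resistant cells, 72 h, 37 degrees C; viability by CellTiter-Glo. Fitted qHTS curves give the values.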
HT1080 IDH1KD tx: qHTS for induction of synthetic lethality in tumor cells producing 2HG: qHTS for the HT-1080-IDH1KD cell line. 360,000 tested, 2% active. HT-1080 IDH1 knockdown viability, ATP luminescence, 48 h. Potency, µM (doses to about 46.1 µM), for the others: top-dose activity, negative = toxicity, actives largely listed as cytotoxic;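 note: 0% = DMSO wells and -100% = cell-free medium wells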
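Using the IDH1-knockdown HT-1080 line run in the same batch and compound series as the NT line, viability after 48 h at 37 °C was determined by CellTiter-Glo luminescence and expressed as % activity.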
TDP1 cell noCPT: qHTS for Inhibitors of human tyrosyl-DNA phosphodiesterase 1 (TDP1): qHTS in cells in absence of CPT; 420,000 tested, 15% active; AID 686978, 2013; Potency, µM (top dose mostly 46.2 µM), for the others: top-dose activity change, negative = growth inhibition, actives largely listed as inhibitors; DT40 Tdp1-/- hTDP1 cells, no CPT, ATP luminescence, 48 h; note: nearly all actives have a fitted effect of over 55% in size
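DT40 Tdp1-/-;hTDP1 cells, no CPT (DMSO vehicle only), 400 cells/well; compounds pin-transferred; ≥48 hr, 37 °C; CellTiter-Glo 30 min RT dark, luminescence read.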
The depositor's hits bear a star; i = inactive; ? = inconclusive; nt = not tested or not shown; ! = a repeat was not active. A selection: hits, their analogues and other compounds. The true share with any hit is near 19%. Calls come from the whole dose curve; as a rule, active = well fitted curve in the direction sought with a large enough effect; inconclusive = small, poorly fitted or top-dose-only effect, or another doubt; inactive = no such curve, though single readings can be large; an effect the other way counts as inactive or inconclusive. Unless noted, % is set by controls: 0 for no effect and ±100 for the full control effect; potency is the fitted concentration of half-maximal effect.

SMILES	HT1080-NT tox	KB-3-1 cytotox	DT40 TDP1 CPT	KB-V1 MDR tox	HT1080 IDH1KD tx	TDP1 cell noCPT
COc1ccc(S(=O)(=O)N2CCCCC2)cc1	-2%	i	-18%	i	-2%	-4%
NC(=O)c1nsc(C(=O)N(Cc2ccco2)C(C(=O)NCc2ccc(F)cc2)c2ccc(O)cc2)c1N (configuration not stated)	-15%	i	16µM*	i	1%	?
Cn1c(=O)c(CCc2ccccc2)nc2cnc(N3CCNCC3)nc21	nt	nt	?	nt	nt	9.2µM*
CCCCC(CC)C(=O)Nc1cc(C(=O)NCCC)ccc1N1CCC2(CC1)CC(c1ccccc1)=NO2 (configuration not stated)	-1%	i	6.5µM*	i	0%	?
C[C@@H]1CN([C@@H](C)CO)C(=O)c2cccc(NC(=O)Nc3ccc(F)cc3)c2O[C@@H]1CN(C)Cc1ccc(Oc2ccccc2)cc1	23µM*	i	13µM*	i	?	18µM*
CCc1cc(=O)oc2c(C)c(O[C@@H]3O[C@H](CO)[C@@H](O)[C@H](O)[C@H]3O)ccc12	-6%	i	3%	?	0%	10µM*
COc1ccc(-c2nc(CSCC(=O)NCc3ccccc3Cl)c(C)o2)cc1OC	nt	i	?	i	nt	?
Cc1cc2c(s1)c1cnn(CC(=O)N3CCOCC3)c(=O)c1n2C	nt	?	-4%	i	nt	-21%
COc1cc(C)ccc1S(=O)(=O)N1CCN(C23CC4CC(CC(C4)C2)C3)CC1	5%	i	?	13µM*	6%	16µM*
Cc1ccc(-c2nc(CCNC(=O)c3ccc(C)c(C)c3)cs2)cc1	nt	nt	?	nt	nt	16µM*
Clc1cccc(N/N=C(\Cc2nc3ccccc3[nH]2)c2ccccc2)c1	4%	?	?	21µM*	-23%	?
O=C(C1CCN(S(=O)(=O)c2cccc3cccnc23)CC1)N1CCCC1	0%	i	-7%	i	-6%	-6%
CN(c1ccccc1)S(=O)(=O)c1cccc(NC(=O)CN2C(=O)NC3(CCCCC3)C2=O)c1	-3%	i	-11%	i	-3%	-4%
Cc1ccc(C(=O)N2CCCC(C(=O)c3ccc(Oc4ccccc4)cc3)C2)cn1 (configuration not stated)	-21%	?	21µM*	?	?	16µM*
CCc1cccc(NC(=O)c2c(N3CCCC3=O)c3cc(C)ccc3n2C)c1	nt	?	nt	18µM*	nt	nt
CC1(C)OC(=O)C2=C(C[C@@H](CCc3ccccc3)O[C@H]2C2CCCC2)O1	-25%	i	?	i	-25%	?
COc1ccc(N/N=C(/C(N)=O)C2=NC(C)(C)Cc3ccccc32)cc1	?	?	16µM*	?	?	16µM*
COc1cccc(N/C(SCc2ccccc2Cl)=C(/C#N)C(=O)NCc2cccs2)c1	5%	i	?	15µM*	11%	?
CC(=O)NC(Cc1ccc(O)cc1)C(=O)NCC(N)C(=O)c1ccccc1 (configuration not stated)	6%	nt	?	nt	9%	?
O=C(NC(=S)NC1CCCc2ccccc21)c1ccco1 (configuration not stated)	-17%	i	16µM*	i	-8%	?
Cc1ccc(NC(=O)CN2CCC(C(=O)c3ccc(F)cc3)CC2)cc1	-10%	i	?	?	1%	?
CCN(CC)S(=O)(=O)c1ccc2nc(NC(=O)c3cccs3)sc2c1	-29%	i	?	i	?	?
CC(C(=O)OCC(=O)Nc1cccc(S(=O)(=O)N2CCOCC2)c1)N1C(=O)c2ccccc2C1=O (configuration not stated)	-2%	i	-4%	?	-13%	-26%
O=C1CCC[C@@H]2C[C@@]3(C[C@@H]4CCN1[C@H]24)Nc1cc(Cl)ccc1NC3=NCc1ccccc1	3%	i	?	i	0%	?
Cc1cccc(NC(=O)c2ccc3[nH]c(C)cc(=O)c3c2)c1	nt	i	-2%	i	nt	-21%
SMILES	HT1080-NT tox	KB-3-1 cytotox	DT40 TDP1 CPT	KB-V1 MDR tox	HT1080 IDH1KD tx	TDP1 cell noCPT
CCOC(=O)c1ccc(NC(=O)CCC(=O)N2CCSc3ccccc32)cc1	nt	nt	23µM*	nt	nt	13µM*
COc1ccc(N2CCN(CCS(=O)(=O)c3cc(Cl)ccc3Cl)CC2)cc1	-5%	i	?	i	-2%	?
CC(=O)Nc1nc2ccc(S(=O)(=O)N3CCCC3)cc2s1	5%	i	?	i	9%	-18%
N#CCc1ccc(Oc2ncccn2)cc1	1%	i	?	i	15%	?
O=[N+]([O-])c1ccc(O)c(C=Nc2ccc3c(c2)OCO3)c1	-25%	i	-29%	i	-19%	-9%
CC1CN(C(=O)c2cccc(S(=O)(=O)N3CCN(c4ccc(F)cc4)CC3)c2)CC(C)O1 (configuration not stated)	8%	i	26µM*	?	1%	?
O=C(Nc1ccccc1C(=O)Nc1ccccc1C(=O)NCc1ccco1)c1ccco1	-29%	i	16µM*	i	-20%	?
C=CCOC(=O)C1=C(C)OC(N)=C(C#N)C1c1ccc(OC)c(CSc2ccccn2)c1 (configuration not stated)	0%	i	-12%	?	0%	-28%
COc1ccc(NCc2ccsc2)cc1	11%	i	5%	i	13%	4%
Cc1cc(C)cc(N=C2NC(=O)/C(=C/c3cccs3)S2)c1	2%	i	?	i	0%	13µM*
COc1ccc(N2CCN(C(=O)c3ccc(COc4ccc5c(C)cc(=O)oc5c4)cc3)CC2)cc1	11%	i	?	?	10%	16µM*
O=C(CSC1=NCCS1)Nc1cccc2ccccc12	10%	i	?	i	8%	16µM*
COc1ccccc1CNC(=O)COC(=O)c1cc(S(=O)(=O)N2CCOCC2)ccc1Cl	1%	i	-8%	i	1%	?
